# Test results reported in PubChem BioAssay (NCATS).
# Where “and” joins values, the source holds several entries; their conditions need not be identical. Equal entries are not always repeated. Inconclusive results are not listed. Calls of active or inactive are those of the source. Unless noted, the call rests on the fitted dose curve.
# Experiments:
# [1] = qHTS assay for small molecule agonists of retinoid X receptor alpha signaling (AID 588544); details: HEK293T RXRa-UAS-bla, beta-lactamase reporter, 18 h; 530 nm emission;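 on activation: 0% = DMSO basal wells and 100% = reference agonist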
# [2] = molecular target: Retinoic acid receptor RXR-alpha (Homo sapiens) (UniProt P19793); experiment: as above; details: HEK293T RXRa-UAS-bla, beta-lactamase reporter, 18 h; series mostly up to 76.7 µM
# [3] = molecular target: Thyroid hormone receptor beta (Homo sapiens) (UniProt P10828); experiment: qHTS assay for small molecule agonists of thyroid hormone receptor beta signaling (AID 588545); details: TR-UAS-bla GripTite HEK 293, beta-lactamase ratio, agonist mode, 18 h, percent of T3 response, DMSO as zero; series mostly up to 76.7 µM;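 further: 0% = DMSO only and 100% = 10 nM T3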
# Outline: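 Efficacy and EC50 values derive from Hill fits of qHTS titration data, normalized to 10 nM T3 and DMSO-only wells. HEK 293 reporter cells were stimulated for 18 hrs at 37 C, with beta-lactamase activity measured by CCF4 fluorescence.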
# [4] = qHTS assay for small molecule antagonists of retinoid X receptor alpha signaling (AID 588546; active means well fitted inhibition curve with a large enough effect in the signal ratio, with a control signal flat, not every such curve was filed as active; the % refers to the signal ratio;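 further: cells stimulated with 9-cis-retinoic acid as agonist; on the % scale 0 is the no-effect control and ±100 the full control effect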); details: HEK293T RXRa-UAS-bla, beta-lactamase ratio, antagonist mode; measured here: W530 green channel, cytotoxicity proxy
# Outline: (§1)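 Beta-lactamase reporter inhibition, read as CCF4 fluorescence ratio (ex 405, em 460/530 nm) after 2 h at RT. HEK293T UAS-bla cells, 2500/well, were stimulated with 9-cis-RA at 500 or 100 nM final alongside test compound for 18 h at 37 C.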
# [5] = molecular target: Retinoic acid receptor RXR-alpha (Homo sapiens) (UniProt P19793); experiment: as above; details: HEK293T RXRa-UAS-bla, beta-lactamase ratio, antagonist mode
# Outline: as §1
# [6] = molecular target: Voltage-gated inwardly rectifying potassium channel KCNH2 (Homo sapiens) (UniProt Q12809); experiment: qHTS Assay for Small Molecule Inhibitors of the Human hERG Channel Activity (AID 588834; active means well fitted inhibition curve with a large enough effect;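 further: U2OS cells transduced with hERG by BacMam; top concentration of the series differs between compounds; on the % scale 0 is the no-effect control and ±100 the full control effect; lower thallium flux fluorescence means stronger hERG block; nearly all actives have a fitted effect of over 50% in size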); details: U2OS BacMam hERG, FluxOR thallium flux fluorescence; series mostly up to 92.2 µM
# Outline: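 Cells were infected with hERG-BacMam virus for 4 hrs at room temperature, grown overnight, then seeded at 2000/well. After dye loading and roughly 10 min compound treatment, thallium influx was triggered and fluorescence recorded.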
# [7] = qHTS assay for small molecule activators of the p53 signaling pathway (AID 651743; active means well fitted activation curve with a large enough effect in the signal ratio, not every such curve was filed as active; the % refers to the signal ratio; further: % of control where 0% means no effect); details: HCT-116 p53RE-bla, beta-lactamase FRET ratio, 16 h; stronger effect = higher value
# Outline: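 Following 16 hours of compound exposure at 37 C, HCT-116 cells bearing the p53RE-bla reporter were loaded with LiveBLAzer B/G FRET substrate for 2 hours at room temperature and fluorescence intensity was recorded.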
# [8] = qHTS assay for small molecule agonists of the antioxidant response element (ARE) signaling pathway (AID 651741; active means well fitted activation curve with a large enough effect in the signal ratio; the % refers to the signal ratio; further: potency means the concentration at half of the fitted maximal effect; on activation: % of control where 0% means no effect); details: HepG2 ARE-bla reporter, beta-lactamase FRET ratio, 16 h; series mostly up to 96 µM
# Outline: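 Stably integrated ARE-beta-lactamase reporter HepG2 cells; 16 h compound incubation, 37 C; LiveBLAzer FRET substrate 2 h at room temperature; fluorescence intensity.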
# [9] = qHTS assay for small molecule activators of the nuclear factor-kappa B (NF-kB) signaling pathway (AID 651749; active means well fitted activation curve with a large enough effect in the signal ratio; the % refers to the signal ratio; further: % of control where 0% means no effect); details: NF-kB-bla ME-180 cells, beta-lactamase FRET ratio, 16 h; stronger effect = higher value
# Outline: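 In this qHTS format, compounds acting as activators increase NF-kB-driven beta-lactamase in ME-180 cells, measured as disrupted FRET after 16 hr exposure at 37C and 5% CO2.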
# [10] = molecular target: Thyroid hormone receptor beta (Homo sapiens) (UniProt P10828); experiment: qHTS assay for small molecule antagonists of thyroid hormone receptor beta signaling (AID 588547; active means well fitted inhibition curve with a large enough effect in the signal ratio, with a control signal flat, not every such curve was filed as active; the % refers to the signal ratio;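 further: cells stimulated with 0.4 nM T3 agonist during compound exposure; on the % scale 0 is the no-effect control and ±100 the full control effect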); details: TR-UAS-bla HEK293, beta-lactamase ratio, antagonist mode, 18 h
# Outline: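 TR-UAS-bla GripTite HEK293 cells in 2% charcoal/dextran FBS medium; compounds 0.59 nM to 92 uM with T3 at 0.4nM final, 18 h at 37 C. Beta-lactamase read by CCF4 fluorescence (460/530 nm); Hill fits gave IC50 and efficacy.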
# Chain of Retinoic acid receptor RXR-alpha (Homo sapiens) (P19793 whole entry, looked up): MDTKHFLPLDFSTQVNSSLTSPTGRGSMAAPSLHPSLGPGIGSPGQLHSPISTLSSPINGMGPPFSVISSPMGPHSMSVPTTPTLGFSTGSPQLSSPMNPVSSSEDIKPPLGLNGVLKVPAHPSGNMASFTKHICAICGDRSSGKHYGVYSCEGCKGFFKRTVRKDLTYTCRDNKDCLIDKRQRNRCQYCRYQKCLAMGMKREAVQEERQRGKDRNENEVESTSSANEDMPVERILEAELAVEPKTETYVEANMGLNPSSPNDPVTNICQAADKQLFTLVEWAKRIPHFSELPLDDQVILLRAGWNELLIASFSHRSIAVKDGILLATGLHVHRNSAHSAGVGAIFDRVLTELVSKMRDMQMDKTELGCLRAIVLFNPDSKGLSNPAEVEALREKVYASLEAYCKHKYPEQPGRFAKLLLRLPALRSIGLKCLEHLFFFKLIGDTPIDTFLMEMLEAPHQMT
# Chain of Voltage-gated inwardly rectifying potassium channel KCNH2 (Homo sapiens) (Q12809 whole entry, looked up): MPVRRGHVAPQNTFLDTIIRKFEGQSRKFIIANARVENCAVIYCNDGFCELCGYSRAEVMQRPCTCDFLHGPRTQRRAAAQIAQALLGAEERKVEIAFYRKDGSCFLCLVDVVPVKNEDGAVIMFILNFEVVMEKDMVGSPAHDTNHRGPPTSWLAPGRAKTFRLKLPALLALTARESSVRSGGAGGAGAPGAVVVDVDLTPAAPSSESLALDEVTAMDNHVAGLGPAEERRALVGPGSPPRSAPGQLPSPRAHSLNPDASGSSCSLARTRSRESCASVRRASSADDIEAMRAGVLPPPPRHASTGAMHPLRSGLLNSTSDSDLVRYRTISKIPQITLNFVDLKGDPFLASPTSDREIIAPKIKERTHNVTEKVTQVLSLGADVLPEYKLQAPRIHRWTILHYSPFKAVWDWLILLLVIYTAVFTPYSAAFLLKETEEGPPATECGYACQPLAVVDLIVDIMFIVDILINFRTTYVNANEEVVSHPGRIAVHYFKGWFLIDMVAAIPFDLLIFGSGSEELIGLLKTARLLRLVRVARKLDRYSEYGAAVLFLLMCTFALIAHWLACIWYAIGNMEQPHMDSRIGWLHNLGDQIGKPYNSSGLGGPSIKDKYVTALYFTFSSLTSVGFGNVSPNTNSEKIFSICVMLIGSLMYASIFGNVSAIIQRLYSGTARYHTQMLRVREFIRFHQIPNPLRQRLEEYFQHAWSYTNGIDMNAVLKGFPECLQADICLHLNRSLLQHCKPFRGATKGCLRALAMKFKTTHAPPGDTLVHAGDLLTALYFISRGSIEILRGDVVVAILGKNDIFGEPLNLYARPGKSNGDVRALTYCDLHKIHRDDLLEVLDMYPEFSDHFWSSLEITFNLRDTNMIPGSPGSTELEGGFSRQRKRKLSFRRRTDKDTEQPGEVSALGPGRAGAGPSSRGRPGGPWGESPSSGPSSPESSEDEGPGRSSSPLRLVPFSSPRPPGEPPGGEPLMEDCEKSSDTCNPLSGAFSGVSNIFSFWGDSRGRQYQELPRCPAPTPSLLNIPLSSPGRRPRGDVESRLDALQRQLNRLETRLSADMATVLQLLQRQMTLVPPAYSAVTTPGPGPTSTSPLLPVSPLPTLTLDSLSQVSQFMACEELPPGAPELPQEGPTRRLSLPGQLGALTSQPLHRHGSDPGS
# Chain of Thyroid hormone receptor beta (Homo sapiens) (P10828 whole entry, looked up): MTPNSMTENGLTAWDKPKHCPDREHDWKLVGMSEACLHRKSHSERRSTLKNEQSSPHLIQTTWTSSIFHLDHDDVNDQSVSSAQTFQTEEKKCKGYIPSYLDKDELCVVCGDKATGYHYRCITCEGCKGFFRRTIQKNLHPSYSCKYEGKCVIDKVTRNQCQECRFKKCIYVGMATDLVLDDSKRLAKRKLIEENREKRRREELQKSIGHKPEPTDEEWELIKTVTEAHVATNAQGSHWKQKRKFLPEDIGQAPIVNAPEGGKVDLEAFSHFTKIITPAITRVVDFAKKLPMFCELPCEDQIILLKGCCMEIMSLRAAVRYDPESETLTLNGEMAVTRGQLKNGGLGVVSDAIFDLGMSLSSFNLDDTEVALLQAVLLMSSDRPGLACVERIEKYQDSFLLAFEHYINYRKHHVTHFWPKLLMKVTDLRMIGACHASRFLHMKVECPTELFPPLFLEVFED
SMILES,max response [1],outcome [2],outcome [3],max response [4],max response [5],Potency [6],activation [7],Potency [8],activation [9],activity change % (negative = inhibition) [10]
O=Cc1ccc(Cl)cc1,-8%,inactive,inactive,-0.849%,-5.61% (inactive),inactive,-0.245% (inactive),,,
Cc1ccc(C)o1,16.3%,inactive,inactive,5.87%,-4.44% (inactive),inactive,-6.1% (inactive),inactive,,
O=C(O)c1ccccc1[N+](=O)[O-],-10.1%,inactive,inactive,-4.69%,2.43% (inactive),inactive,2% (inactive),,0.408% (inactive),
Cc1cc(C)cc([N+](=O)[O-])c1,8.04%,inactive,inactive,5.59%,4.7% (inactive),inactive,-0.0084% (inactive),,0.968% (inactive),
NCCCCCCN,1.96%,inactive,inactive,-3.24%,17.1% (inactive),inactive,-1.12% (inactive),inactive,-0.106% (inactive),
CC(O)COC(C)(C)C (stereo not drawn),-7.25%,inactive,inactive,0.664%,-2.68% (inactive),inactive,-6.33% (inactive),inactive,-0.964% (inactive),
Nc1cc([N+](=O)[O-])ccc1C(=O)O,8.72% and -23.6%,inactive,inactive,-12.5% and -8.81%,19.8% (inactive) and -9.41% (inactive),inactive,-3.96% (inactive) and 3.5% (inactive),,,
CNC(=O)N(c1ccccc1)c1ccccc1,-17.1%,inactive,inactive,12.2%,-3.69% (inactive),inactive,0.514% (inactive),,0.192% (inactive),
CCCCCO,-7.88%,inactive,inactive,-5.62%,1.09% (inactive),inactive,0.0408% (inactive),inactive,-0.261% (inactive),
O=Cc1c(Cl)cccc1Cl,3.02%,inactive,inactive,-5.87%,-1.18% (inactive),inactive,-2.41% (inactive),inactive,-0.578% (inactive),
Clc1ccc(Cl)c(Cl)c1Cl,-17% and 0.458%,inactive,inactive,6.74% and -2.64%,10.9% (inactive) and -11.3% (inactive),inactive,-4.49% (inactive) and 4.59% (inactive),inactive,0.56% (inactive) and -0.536% (inactive),
CC(C)Nc1ccccc1,-11%,inactive,inactive,-12.9%,3.31% (inactive),inactive,-0.311% (inactive),inactive,0.185% (inactive),
CN(C)CCCCl,-11.7%,inactive,inactive,-4.19%,-2.2% (inactive),inactive,-1.08% (inactive),,0.444% (inactive),
C=CCOC(=O)COCCC(C)C,-2.63%,inactive,inactive,-11.5%,9.99% (inactive),inactive,,inactive,-0.303% (inactive),
CC(C)(C)OCC1CO1 (stereo not drawn),-14.1%,inactive,inactive,-6.46%,-4.17% (inactive),inactive,0.176% (inactive),,0.44% (inactive),
CCc1ccccc1O,-12.3%,inactive,inactive,-5.98%,5.77% (inactive),inactive,,,0.236% (inactive),
CO[Si](CCCNCCC[Si](OC)(OC)OC)(OC)OC,9.17%,inactive,inactive,7.72%,10.8% (inactive),inactive,0.23% (inactive),inactive,0.71% (inactive),
Cc1ccc2c(c1[N+](=O)[O-])C(=O)c1ccccc1C2=O,-1.88%,inactive,inactive,-5.46%,-0.36% (inactive),inactive,7.91% (inactive),11.9 µM (active),-0.166% (inactive),
Cc1ccc(Br)cc1,5.91%,inactive,inactive,1.18%,-0.837% (inactive),inactive,,inactive,,
O=CNc1ccccc1,-8.25%,inactive,inactive,2.83%,1.7% (inactive),inactive,,,,
N#Cc1ccccc1,-9.04%,inactive,inactive,0.37%,1.5% (inactive),inactive,-1.56% (inactive),inactive,0.786% (inactive),
Cc1cccc2sc(N)nc12,-1.76%,inactive,inactive,-5.71%,1.45% (inactive),inactive,2.1% (inactive),15 µM (active),0.512% (inactive),
CCCCCNCCCCC,1.44% and -10.1%,inactive,inactive,-1.51% and -1.45%,4.32% (inactive) and 13.3% (inactive),inactive,-2.16% (inactive) and -1.29% (inactive),inactive,,
O=C1OC(=O)c2c(Br)c(Br)c(Br)c(Br)c21,-2.51% and -8.84%,inactive,inactive,-0.218% and -8.01%,6.1% (inactive) and -5.43% (inactive),inactive,,,0.149% (inactive) and 3.05% (inactive),
CC=O,-8.77%,inactive,inactive,-2.19%,-0.48% (inactive),inactive,0.53% (inactive),inactive,9.05% (inactive),
O=C1NC(=O)c2cc([N+](=O)[O-])ccc21,3.03%,inactive,,4.85%,7.59% (inactive),inactive,-2.78% (inactive),inactive,0.0192% (inactive),2.64% (inactive)
COC(=O)CC#N,-7.46%,inactive,,-3.78%,-0.774% (inactive),inactive,-2.67% (inactive),inactive,-0.54% (inactive),2.83% (inactive)
CCOc1ccc(NC(C)=O)cc1N,3.78%,inactive,inactive,,,inactive,-6.53% (inactive),,-1.6% (inactive),2.46% (inactive)
Nc1ccccc1[N+](=O)[O-],-4.62%,inactive,,1.56%,-0.391% (inactive),inactive,-3.02% (inactive),inactive,0.892% (inactive),-6.45% (inactive)
